Assay results published in PubChem BioAssay AID1986 (Sanford-Burnham Center for Chemical Genomics, 2009).
The campaign covered roughly 290,000 compounds. About 890 (0.31%) were called active. Cut-off read from the data, not from the text of the source: active = inhibition mostly above about 52% (no sharp cut-off); inactive = mostly below about 76%. The entries come from a sample that favours actives as a whole.

Assay: cell-free HIV fusion peptide-binding blockers – biochemical, uHTS, fluorescence dequenching, primary screen (AID 1986)
Conditions: 30 min, stronger effect = higher value
[1] = measured here: repeat confirmation average inhibition, at 18.6 µM

CCCC1=C/C(=C/c2ccc(-c3ccccc3OC)o2)C(=O)O1
inhibition (at 20 µM): 32% (inactive)

N#Cc1c(NC(=S)NC(=O)c2ccccc2)sc2c1CCCC2
inhibition (at 20 µM): 0.9% (inactive)

Cc1ccc(C(=O)O)cc1-c1ccc(/C=C2\SC(=O)N(CC(=O)Nc3ccccc3)C2=O)o1
inhibition (at 20 µM): 59.6% (active)

CCS(=O)(=O)C1=NN2C(=N)/C(=C\c3ccc(OC(=O)c4ccco4)c(OC)c3)C(=O)N=C2S1
inhibition (at 20 µM): 34.9% (inactive)

CC(CCc1ccccc1)NC(=O)CSc1cccc[n+]1[O-] (centres undefined)
inhibition (at 20 µM): 2.5% (inactive)

COc1ccc(Cc2nc3ccccc3[nH]c2=O)cc1
inhibition (at 20 µM): -2.8% (inactive)

N#C/C(=C\c1ccc(N2CCCCC2)o1)C(=O)Nc1cccc(Br)c1
inhibition (at 20 µM): 21.6% (inactive)

Oc1c(Cl)cc(Cl)cc1C=Nc1ccc(N2CCOCC2)cc1
inhibition (at 20 µM): 1.6% (inactive)

CC1=CN2C(=N)/C(=C/c3ccco3)C(=O)N=C2S1
inhibition (at 20 µM): 7.9% (inactive)

O=C1OC(c2ccco2)=N/C1=C\c1ccc(-c2cccc(C(F)(F)F)c2)o1
inhibition (at 20 µM): 55.6% (active) | inhibition [1]: 164%

Cc1cc(N2CCCC2)ccc1/C=C1\NC(=S)N(C)C1=O
inhibition (at 20 µM): 94.7% (active)

CC(C)N1CC=C2C(C#N)=C(N)C(C#N)(C#N)[C@H](c3ccoc3)[C@H]2C1
inhibition (at 20 µM): 123% (active)

COc1cc(NC(=O)C2CC(=O)NC3=C2C(=O)CCC3)c(OC)cc1Cl (centres undefined)
inhibition (at 20 µM): -1.9% (inactive)

Oc1ccc(Br)cc1Cn1nnc2ccccc21
inhibition (at 20 µM): -0.3% (inactive)

Cn1cccc1/C=C1\CC(C(C)(C)C)C/C(=C\c2cccn2C)C1=O (centres undefined)
inhibition (at 20 µM): 2.7% (inactive)

C#CCN1C(=O)S/C(=C\c2ccc(-c3ccc(Cl)c(C(=O)O)c3)o2)C1=O
inhibition (at 20 µM): 18.9% (inactive)

CCCCNC(=O)O/N=C(\N)CS(=O)(=O)C(C)(C)C
inhibition (at 20 µM): -2.3% (inactive)

CSc1ccc(S(=O)(=O)N2CCC(C(=O)NCC3CCCO3)CC2)cc1 (centres undefined)
inhibition (at 20 µM): -1.2% (inactive)

Cc1ccc(Cn2c(/C=C/c3ccco3)nc3ccccc32)cc1
inhibition (at 20 µM): 28.5% (inactive)

CCOc1ccccc1C(=O)NC1CCN(Cc2ccccc2)CC1
inhibition (at 20 µM): -0.3% (inactive)

CC(=O)OCCNc1cc(N2CCN(C)CC2)c2noc3c2c1C(=O)c1ccccc1-3
inhibition (at 20 µM): -2% (inactive)

COc1ccc(/C=c2\sc3nc(-c4ccccc4OC)nn3c2=O)c(OC)c1
inhibition (at 20 µM): 11.2% (inactive)

CCc1c(-c2ccccc2)nc2sc3c(c2c1N)CCCC3
inhibition (at 20 µM): 0.7% (inactive)

COc1ccc(-c2csc(NC(=O)c3ccccc3NS(=O)(=O)c3ccc(F)c(F)c3)n2)cc1
inhibition (at 20 µM): 65% (active)

COC(=O)c1sccc1NC(=O)Nc1ccc(OC)cc1
inhibition (at 20 µM): 1.8% (inactive)

CCOc1ccc(/C=C2/C(=O)N(c3ccc(OC)cc3)C(=S)N2CC(=O)OC)cc1OCC
inhibition (at 20 µM): 2.5% (inactive)

Cc1cc(O)c(CN(C)C)c2c1C(=O)/C(=C/c1ccco1)O2
inhibition (at 20 µM): 29.7% (inactive)

Cc1ccc(/C=C2\SC(N3CCCC3)=NC2=O)cc1
inhibition (at 20 µM): -0.9% (inactive)

COc1cc(C2CC(=O)Nc3c2c(=O)nc2c(C)cccn32)cc(OC)c1OC (centres undefined)
inhibition (at 20 µM): 0% (inactive)

N=C1/C(=C\c2ccc(SCc3ccco3)o2)C(=O)N=C2SC=NN12
inhibition (at 20 µM): 100% (inactive) | inhibition [1]: 7.1%

CCCCc1ccc(S(=O)(=O)N2CCN(C(=O)c3ccco3)CC2)cc1
inhibition (at 20 µM): 2% (inactive)

O/N=C\c1ccc2noc(-c3ccc(Cl)cc3)c2c1
inhibition (at 20 µM): 0% (inactive)

COc1cc(/C=C2/SC(=S)N(Cc3ccccc3)C2=O)cc(Cl)c1O
inhibition (at 20 µM): 119% (active) | inhibition [1]: 88%

CCN(CC)c1ccc(/C=C(/C#N)C(=O)NCc2ccccc2)o1
inhibition (at 20 µM): 128% (inactive)

CC(C)c1onc(C(=O)NCCc2ccccc2)c1[N+](=O)[O-]
inhibition (at 20 µM): -0.8% (inactive)

N#C/C(=C\c1ccc(N2CCOCC2)o1)C(=O)NCCc1ccccc1
inhibition (at 20 µM): 110% (active)

NC(=O)c1c(NC(=O)C2COc3ccccc3O2)sc2c1CCN(Cc1ccccc1)C2 (centres undefined)
inhibition (at 20 µM): 103% (active) | inhibition [1]: 54%

O=C(CS(=O)(=O)Cc1ccccc1)N1CCN(c2cccc(C(F)(F)F)c2)CC1
inhibition (at 20 µM): 4.6% (inactive)

O=c1c2[nH]c3cccc(Cl)c3c2ncn1Cc1ccncc1
inhibition (at 20 µM): 0.2% (inactive)

COc1cc(/C=C(\C#N)C(=O)c2c(C)[nH]c3ccccc23)cc(OC)c1OC
inhibition (at 20 µM): -1.7% (inactive)

COc1ccc(Cc2nc3ccc(C(=O)N(C)CCc4cnn(C)c4)cc3o2)cc1OC
inhibition (at 20 µM): 0.7% (inactive)

N#Cc1c(NC(=S)NC(=O)c2ccccc2)sc2c1CCC2
inhibition (at 20 µM): 14.9% (inactive)

c1ccc2c(c1)CC1(CCCCC1)n1nnnc1-2
inhibition (at 20 µM): -1.4% (inactive)

Cc1cccc(Nc2nc(C)cc(C)n2)c1
inhibition (at 20 µM): 1.1% (inactive)

Cc1cccc(N=Nc2c(O)[nH]c3ccc(F)cc23)c1
inhibition (at 20 µM): 95% (active) | inhibition [1]: 136%

COc1ccccc1N1C(=O)C2C(C(=O)c3ccccc3)=NN(c3ccc(Br)cc3)C2C1=O (centres undefined)
inhibition (at 20 µM): 54.9% (active) | inhibition [1]: 55%

Cc1ccc(-n2nnc(-c3cc4ccccc4nc3Cl)n2)cc1
inhibition (at 20 µM): 0.2% (inactive)

CC(=O)CSc1ccc(-c2nc3cc(C)c(C)cc3[nH]2)cn1
inhibition (at 20 µM): 0.7% (inactive)
